# In PubChem BioAssay (EPA / NIEHS):
# Active and inactive are the calls of the source. How the source made its calls: active means hit-call score of the fitted dose curve at least 0.9, where 1 is the maximum; inactive means score below 0.9.
# Assay: APR_HepG2_MitoticArrest_72hr: Apredica 72-hour HepG2 Assay for Mitotic Arrest (AID 2282918)
# Settings: high-content imaging, actives raise or lower the signal
# Method: APR_HepG2_72hr is a cell-based, multiplexed-readout assay that uses HepG2, a human liver cell line, with measurements taken at 72 hours after chemical dosing in a 384-well plate.APR_HepG2_MitoticArrest_72hr is one of 10 assay component(s) measured or calculated from the APR_HepG2_72hr assay. It is designed to make measurements of cell phenotype, a form of morphology reporter, as detected with fluorescence intensity signals by HCS Fluorescent Imaging technology.Data from the assay component APR_HepG2_MitoticArrest_72hr was analyzed into 1 assay endpoint. This assay endpoint, APR_HepG2_MitoticArrest_72hr, was analyzed with bidirectional fitting relative to DMSO as the negative control and baseline of activity. Using a type of morphology reporter, measures of protein for gain or loss-of-signal activity can be used to understand the signaling at the pathway-level as they relate to the gene . Furthermore, this assay endpoint can be referred to as a primary readout, because this assay has produced multiple assay endpoints where this one serves a signaling function. To generalize the intended target to other relatable targets, this assay endpoint is annotated to the cell cycle intended target family, where the subfamily is arrest.
# Cells were treated with dimethyl sulfoxide (DMSO) as a solvent control at a final concentration of 0.5% v/v or with compounds in DMSO with a resulting final DMSO concentration of 0.5% v/v. Compound treatment was done at concentrations of 0.39, 0.78, 1.56, 3.12, 6.24, 12.5, 25, 50, 100, and 200 uM in duplicate on each plate. Cells were treated with compounds for 1, 24, or 72 hr. Carbonyl […] m-chloro-phenylhydrazone (CCCP) and taxol were used as positive controls for mitochondrial function and cytoskeletal stability, respectively; DMSO served as the negative control for this experiment. Cells were fixed by the direct addition of 50 uL formaldehyde in Hank's Balanced Salt Solution (HBSS) to a final concentration of 3.7%. After incubation in the fixation medium for 30 min at room temperature (293-298 K), cells were rinsed twice with HBSS and treated with cell permeabilization buffer (16 uL of 0.5% Triton X-100) for 10 min at room temperature (293-298 K) before labeling. For mitochondrial membrane potential and mitochondrial measurements, pre-fixed cells were incubated with 50 uL of MitoTracker Red CMXRos (Invitrogen) at a concentration of 250 nM for 30 min before fixation. In the remaining cases, post-fixed cells were labeled by incubation with a multiplexed mixture of primary antibodies in HBSS for 60 min at room temperature (293-298 K) to detect immunoreactivity of c-Jun (1:500), phospho-histone H3 (1:100), phospho-histone H2A.x (1:200), p53 (1:400), alpha-tubulin (1:200) and Hoechst 33342 (2 ug/mL). Cells were labeled for multiplexed imaging on two separate plates: a) Hoechst 33342, MitoTracker Red, phospho-histone H3, and alpha-tubulin, and b) Hoechst 33342, phospho-histone H2A.x, and c-Jun. A final rinse with HBSS (50 uL) was performed before analysis. The primary and secondary antibodies for the proteins were phospho-histone H3 (rabbit anti-phospho-histone H3 and FITC-donkey anti-rabbit IgG), phospho-histone H2A.x (mouse anti-phospho-histone H2A.x and FITC-donkey anti-mouse IgG), c-Jun (rabbit anti-phospho-c-Jun and Cy3-donkey anti-rabbit IgG), p53 (sheep anti-p53 and Cy5-donkey anti-sheep IgG), alpha-tubulin (mouse anti-alpha-tubulin and Cy5-donkey anti-mouse IgG). These antibodies are available as the CellCiphr HepG2 assay kit (Millipore).Digital images of each well were captured using a Cellomics ArrayScan VTI (Thermo Scientific Cellomics) (0.8 NA objective, 0.63x optical coupler, and XF-93 filter set) at 20x magnification. The images were acquired using the autofocus feature of the ArrayScan instrument, which entails the following steps. First, the camera focuses on channel 1 (Hoechst 33342), where nuclei are identified. Second, a Z offset of 1 um is used for capturing mitochondria (MitoTracker Red). […]
SMILES,AC50,outcome
O=C(CCCN1CCC(O)(c2ccc(Cl)cc2)CC1)c1ccc(F)cc1,19.8 µM (active),
CN(C)CCOC(c1ccccc1)c1ccccc1,111 µM (active),
O=C1NS(=O)(=O)c2ccccc21,,inactive
CCCCCCCCCCCCCCC,,inactive
CCCCCCCCCCCCOS(=O)(=O)O,,inactive
CS(=O)(=O)c1ccc([C@@H](CC2CCCC2)C(=O)Nc2cnccn2)cc1Cl,,inactive
N=C(N)c1ccc(OCCCCCOc2ccc(C(=N)N)cc2)cc1,21.6 µM (active),
CCCCc1oc2ccccc2c1C(=O)c1cc(I)c(OCCN(CC)CC)c(I)c1,8.51 µM (active),
CCCCC=O,,inactive
CN(Cc1cnc2nc(N)nc(N)c2n1)c1ccc(C(=O)N[C@@H](CCC(=O)O)C(=O)O)cc1,,inactive
O=C(c1ccccc1)c1ccccc1,,inactive
CC(=O)Nc1ccc(O)cc1,,inactive
Cc1[nH]nc2c1N=C(c1ccccc1Cl)c1cc([N+](=O)[O-])ccc1N2,28.8 µM (active),
